Experimental data reported in the supplement of paper PMC11732987, “Enantioselective OTUD7B fragment discovery through chemoproteomics screening and high-throughput optimisation” (Communications Chemistry, 2025).

How the values were obtained:
Experiment in all cases: log2 ratio of Biotin-Ahx-Ub-VS probe labelling (fragment/DMSO); higher = less target engagement (more negative = stronger competition), active = hit call of the paper (q ≤ 0.05, log2 ratio ≤ -1)
Conditions in all cases: compound concentration: 200 uM; treatment time: 3 h
USP34 = USP34 (UniProt Q70CQ2)
In short: (§1)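 Each value is an average log2 ratio of fragment to vehicle, tested by unpaired t-test. The underlying Spectronaut label-free quantities were global-median-normalised, and only proteins with ≥2 unique peptides were included. Triplicate HEK293T lysate samples (495 µg) were exposed to fragment at 200 µM or vehicle for 3 h, then to Biotin-Ahx-Ub-VS at 0.5 µM final for 1 h, before NeutrAvidin enrichment of labelled DUBs, LysC and trypsin digestion, and diaPASEF LC-MS/MS.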

USP36 = molecular target: T1, USP36 (UniProt Q9P275)
T1 sequence (whole entry): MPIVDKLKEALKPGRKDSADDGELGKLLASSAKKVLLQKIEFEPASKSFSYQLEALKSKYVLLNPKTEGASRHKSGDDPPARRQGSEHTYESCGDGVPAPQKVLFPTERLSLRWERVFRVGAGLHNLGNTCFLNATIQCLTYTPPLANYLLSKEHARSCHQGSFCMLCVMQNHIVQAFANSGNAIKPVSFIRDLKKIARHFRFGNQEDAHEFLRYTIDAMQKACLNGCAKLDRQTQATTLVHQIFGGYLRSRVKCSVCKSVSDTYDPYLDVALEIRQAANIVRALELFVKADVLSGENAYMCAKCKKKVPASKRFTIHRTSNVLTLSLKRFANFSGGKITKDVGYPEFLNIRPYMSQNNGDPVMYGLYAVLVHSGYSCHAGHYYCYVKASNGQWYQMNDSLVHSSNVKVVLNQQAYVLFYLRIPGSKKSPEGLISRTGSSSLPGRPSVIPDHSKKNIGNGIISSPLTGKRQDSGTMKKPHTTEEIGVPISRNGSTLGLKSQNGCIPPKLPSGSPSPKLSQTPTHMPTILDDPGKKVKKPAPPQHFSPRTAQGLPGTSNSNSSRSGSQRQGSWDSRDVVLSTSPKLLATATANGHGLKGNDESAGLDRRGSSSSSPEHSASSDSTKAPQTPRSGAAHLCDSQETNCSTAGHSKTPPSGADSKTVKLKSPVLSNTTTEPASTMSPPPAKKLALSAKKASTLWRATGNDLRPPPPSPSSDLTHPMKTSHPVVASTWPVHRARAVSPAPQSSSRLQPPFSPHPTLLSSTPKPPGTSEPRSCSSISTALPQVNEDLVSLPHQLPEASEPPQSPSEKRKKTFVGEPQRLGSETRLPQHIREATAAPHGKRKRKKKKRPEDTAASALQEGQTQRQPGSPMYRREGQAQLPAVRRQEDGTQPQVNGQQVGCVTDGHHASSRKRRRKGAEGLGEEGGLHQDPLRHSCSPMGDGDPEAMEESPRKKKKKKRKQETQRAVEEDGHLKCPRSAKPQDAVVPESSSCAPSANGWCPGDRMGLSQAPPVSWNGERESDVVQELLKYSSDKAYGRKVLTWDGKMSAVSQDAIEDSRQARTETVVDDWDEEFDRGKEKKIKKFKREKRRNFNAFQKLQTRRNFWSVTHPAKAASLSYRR
In short: as §1

USP38 = molecular target: T2, USP38 (UniProt Q8NB14)
T2 sequence (whole entry): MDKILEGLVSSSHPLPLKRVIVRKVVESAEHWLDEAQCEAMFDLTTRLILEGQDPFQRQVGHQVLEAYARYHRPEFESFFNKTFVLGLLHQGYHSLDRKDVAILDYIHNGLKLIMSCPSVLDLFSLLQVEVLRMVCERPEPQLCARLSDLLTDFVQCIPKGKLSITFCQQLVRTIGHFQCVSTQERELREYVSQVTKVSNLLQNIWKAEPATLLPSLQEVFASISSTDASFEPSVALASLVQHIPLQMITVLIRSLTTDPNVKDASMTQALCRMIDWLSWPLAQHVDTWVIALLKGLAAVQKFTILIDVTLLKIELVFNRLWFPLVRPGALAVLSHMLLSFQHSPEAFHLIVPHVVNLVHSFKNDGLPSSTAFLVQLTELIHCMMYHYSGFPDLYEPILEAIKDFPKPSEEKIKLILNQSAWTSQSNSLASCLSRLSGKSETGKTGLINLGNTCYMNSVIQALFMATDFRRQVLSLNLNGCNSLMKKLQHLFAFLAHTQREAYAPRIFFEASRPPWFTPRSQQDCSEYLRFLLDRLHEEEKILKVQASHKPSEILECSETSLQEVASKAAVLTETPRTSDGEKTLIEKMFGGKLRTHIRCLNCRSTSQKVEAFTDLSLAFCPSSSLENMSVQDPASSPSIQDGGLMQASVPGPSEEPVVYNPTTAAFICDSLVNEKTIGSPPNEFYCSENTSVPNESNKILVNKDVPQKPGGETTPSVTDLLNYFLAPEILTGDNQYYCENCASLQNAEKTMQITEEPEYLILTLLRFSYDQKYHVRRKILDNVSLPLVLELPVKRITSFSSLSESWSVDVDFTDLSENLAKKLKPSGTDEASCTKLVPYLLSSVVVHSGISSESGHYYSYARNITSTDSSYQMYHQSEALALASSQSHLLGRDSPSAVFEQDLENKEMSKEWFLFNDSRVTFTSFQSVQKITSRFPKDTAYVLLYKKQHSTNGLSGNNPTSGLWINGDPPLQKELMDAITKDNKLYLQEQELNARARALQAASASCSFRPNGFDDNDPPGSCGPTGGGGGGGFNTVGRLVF
In short: as §1

USP39 = molecular target: T3, USP39 (UniProt Q53GS9)
T3 sequence (whole entry): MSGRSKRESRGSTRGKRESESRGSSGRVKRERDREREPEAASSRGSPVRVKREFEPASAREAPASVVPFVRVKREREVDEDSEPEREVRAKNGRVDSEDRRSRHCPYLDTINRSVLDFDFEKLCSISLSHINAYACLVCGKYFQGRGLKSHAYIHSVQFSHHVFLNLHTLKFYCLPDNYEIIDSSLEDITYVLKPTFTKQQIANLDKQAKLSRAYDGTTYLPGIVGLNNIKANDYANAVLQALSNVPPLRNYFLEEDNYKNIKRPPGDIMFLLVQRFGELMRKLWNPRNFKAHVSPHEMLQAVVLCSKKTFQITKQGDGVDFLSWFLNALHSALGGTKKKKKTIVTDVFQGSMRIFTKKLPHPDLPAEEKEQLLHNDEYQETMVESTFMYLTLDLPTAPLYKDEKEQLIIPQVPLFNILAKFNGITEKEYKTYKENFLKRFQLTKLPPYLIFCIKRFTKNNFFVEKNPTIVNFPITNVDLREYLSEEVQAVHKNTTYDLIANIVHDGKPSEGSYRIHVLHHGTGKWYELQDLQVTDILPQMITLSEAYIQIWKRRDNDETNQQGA
In short: as §1

USP4 = molecular target: T4, USP4 (UniProt Q13107)
T4 sequence (whole entry): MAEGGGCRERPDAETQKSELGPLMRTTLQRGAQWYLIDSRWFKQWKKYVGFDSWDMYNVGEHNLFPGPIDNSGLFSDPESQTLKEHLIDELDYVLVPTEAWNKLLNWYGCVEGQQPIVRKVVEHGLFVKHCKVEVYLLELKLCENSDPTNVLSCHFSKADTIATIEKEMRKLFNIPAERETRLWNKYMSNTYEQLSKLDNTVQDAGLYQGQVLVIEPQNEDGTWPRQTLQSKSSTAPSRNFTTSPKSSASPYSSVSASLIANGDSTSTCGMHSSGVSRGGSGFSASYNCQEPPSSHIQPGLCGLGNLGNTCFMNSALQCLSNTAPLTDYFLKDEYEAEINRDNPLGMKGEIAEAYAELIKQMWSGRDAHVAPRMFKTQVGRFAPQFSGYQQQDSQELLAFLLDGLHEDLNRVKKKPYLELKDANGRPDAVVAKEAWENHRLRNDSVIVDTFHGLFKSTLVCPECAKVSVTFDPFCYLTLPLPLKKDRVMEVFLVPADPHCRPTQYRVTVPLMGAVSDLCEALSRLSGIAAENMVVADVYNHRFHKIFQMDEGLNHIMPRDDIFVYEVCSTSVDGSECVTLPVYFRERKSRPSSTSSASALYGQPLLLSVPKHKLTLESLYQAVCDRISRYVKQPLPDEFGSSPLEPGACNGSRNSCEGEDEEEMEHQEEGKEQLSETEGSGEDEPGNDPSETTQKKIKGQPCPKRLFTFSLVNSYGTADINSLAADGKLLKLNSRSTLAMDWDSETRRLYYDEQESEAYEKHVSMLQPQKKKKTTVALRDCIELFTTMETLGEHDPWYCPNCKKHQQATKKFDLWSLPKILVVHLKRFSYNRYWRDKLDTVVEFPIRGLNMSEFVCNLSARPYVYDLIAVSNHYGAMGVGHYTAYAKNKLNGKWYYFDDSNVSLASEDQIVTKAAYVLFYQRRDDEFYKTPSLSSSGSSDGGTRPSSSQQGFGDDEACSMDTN
In short: as §1

Measured: log2 ratio of Biotin-Ahx-Ub-VS probe labelling

Chain of USP34 (Q70CQ2 whole entry, the tested form may be a part): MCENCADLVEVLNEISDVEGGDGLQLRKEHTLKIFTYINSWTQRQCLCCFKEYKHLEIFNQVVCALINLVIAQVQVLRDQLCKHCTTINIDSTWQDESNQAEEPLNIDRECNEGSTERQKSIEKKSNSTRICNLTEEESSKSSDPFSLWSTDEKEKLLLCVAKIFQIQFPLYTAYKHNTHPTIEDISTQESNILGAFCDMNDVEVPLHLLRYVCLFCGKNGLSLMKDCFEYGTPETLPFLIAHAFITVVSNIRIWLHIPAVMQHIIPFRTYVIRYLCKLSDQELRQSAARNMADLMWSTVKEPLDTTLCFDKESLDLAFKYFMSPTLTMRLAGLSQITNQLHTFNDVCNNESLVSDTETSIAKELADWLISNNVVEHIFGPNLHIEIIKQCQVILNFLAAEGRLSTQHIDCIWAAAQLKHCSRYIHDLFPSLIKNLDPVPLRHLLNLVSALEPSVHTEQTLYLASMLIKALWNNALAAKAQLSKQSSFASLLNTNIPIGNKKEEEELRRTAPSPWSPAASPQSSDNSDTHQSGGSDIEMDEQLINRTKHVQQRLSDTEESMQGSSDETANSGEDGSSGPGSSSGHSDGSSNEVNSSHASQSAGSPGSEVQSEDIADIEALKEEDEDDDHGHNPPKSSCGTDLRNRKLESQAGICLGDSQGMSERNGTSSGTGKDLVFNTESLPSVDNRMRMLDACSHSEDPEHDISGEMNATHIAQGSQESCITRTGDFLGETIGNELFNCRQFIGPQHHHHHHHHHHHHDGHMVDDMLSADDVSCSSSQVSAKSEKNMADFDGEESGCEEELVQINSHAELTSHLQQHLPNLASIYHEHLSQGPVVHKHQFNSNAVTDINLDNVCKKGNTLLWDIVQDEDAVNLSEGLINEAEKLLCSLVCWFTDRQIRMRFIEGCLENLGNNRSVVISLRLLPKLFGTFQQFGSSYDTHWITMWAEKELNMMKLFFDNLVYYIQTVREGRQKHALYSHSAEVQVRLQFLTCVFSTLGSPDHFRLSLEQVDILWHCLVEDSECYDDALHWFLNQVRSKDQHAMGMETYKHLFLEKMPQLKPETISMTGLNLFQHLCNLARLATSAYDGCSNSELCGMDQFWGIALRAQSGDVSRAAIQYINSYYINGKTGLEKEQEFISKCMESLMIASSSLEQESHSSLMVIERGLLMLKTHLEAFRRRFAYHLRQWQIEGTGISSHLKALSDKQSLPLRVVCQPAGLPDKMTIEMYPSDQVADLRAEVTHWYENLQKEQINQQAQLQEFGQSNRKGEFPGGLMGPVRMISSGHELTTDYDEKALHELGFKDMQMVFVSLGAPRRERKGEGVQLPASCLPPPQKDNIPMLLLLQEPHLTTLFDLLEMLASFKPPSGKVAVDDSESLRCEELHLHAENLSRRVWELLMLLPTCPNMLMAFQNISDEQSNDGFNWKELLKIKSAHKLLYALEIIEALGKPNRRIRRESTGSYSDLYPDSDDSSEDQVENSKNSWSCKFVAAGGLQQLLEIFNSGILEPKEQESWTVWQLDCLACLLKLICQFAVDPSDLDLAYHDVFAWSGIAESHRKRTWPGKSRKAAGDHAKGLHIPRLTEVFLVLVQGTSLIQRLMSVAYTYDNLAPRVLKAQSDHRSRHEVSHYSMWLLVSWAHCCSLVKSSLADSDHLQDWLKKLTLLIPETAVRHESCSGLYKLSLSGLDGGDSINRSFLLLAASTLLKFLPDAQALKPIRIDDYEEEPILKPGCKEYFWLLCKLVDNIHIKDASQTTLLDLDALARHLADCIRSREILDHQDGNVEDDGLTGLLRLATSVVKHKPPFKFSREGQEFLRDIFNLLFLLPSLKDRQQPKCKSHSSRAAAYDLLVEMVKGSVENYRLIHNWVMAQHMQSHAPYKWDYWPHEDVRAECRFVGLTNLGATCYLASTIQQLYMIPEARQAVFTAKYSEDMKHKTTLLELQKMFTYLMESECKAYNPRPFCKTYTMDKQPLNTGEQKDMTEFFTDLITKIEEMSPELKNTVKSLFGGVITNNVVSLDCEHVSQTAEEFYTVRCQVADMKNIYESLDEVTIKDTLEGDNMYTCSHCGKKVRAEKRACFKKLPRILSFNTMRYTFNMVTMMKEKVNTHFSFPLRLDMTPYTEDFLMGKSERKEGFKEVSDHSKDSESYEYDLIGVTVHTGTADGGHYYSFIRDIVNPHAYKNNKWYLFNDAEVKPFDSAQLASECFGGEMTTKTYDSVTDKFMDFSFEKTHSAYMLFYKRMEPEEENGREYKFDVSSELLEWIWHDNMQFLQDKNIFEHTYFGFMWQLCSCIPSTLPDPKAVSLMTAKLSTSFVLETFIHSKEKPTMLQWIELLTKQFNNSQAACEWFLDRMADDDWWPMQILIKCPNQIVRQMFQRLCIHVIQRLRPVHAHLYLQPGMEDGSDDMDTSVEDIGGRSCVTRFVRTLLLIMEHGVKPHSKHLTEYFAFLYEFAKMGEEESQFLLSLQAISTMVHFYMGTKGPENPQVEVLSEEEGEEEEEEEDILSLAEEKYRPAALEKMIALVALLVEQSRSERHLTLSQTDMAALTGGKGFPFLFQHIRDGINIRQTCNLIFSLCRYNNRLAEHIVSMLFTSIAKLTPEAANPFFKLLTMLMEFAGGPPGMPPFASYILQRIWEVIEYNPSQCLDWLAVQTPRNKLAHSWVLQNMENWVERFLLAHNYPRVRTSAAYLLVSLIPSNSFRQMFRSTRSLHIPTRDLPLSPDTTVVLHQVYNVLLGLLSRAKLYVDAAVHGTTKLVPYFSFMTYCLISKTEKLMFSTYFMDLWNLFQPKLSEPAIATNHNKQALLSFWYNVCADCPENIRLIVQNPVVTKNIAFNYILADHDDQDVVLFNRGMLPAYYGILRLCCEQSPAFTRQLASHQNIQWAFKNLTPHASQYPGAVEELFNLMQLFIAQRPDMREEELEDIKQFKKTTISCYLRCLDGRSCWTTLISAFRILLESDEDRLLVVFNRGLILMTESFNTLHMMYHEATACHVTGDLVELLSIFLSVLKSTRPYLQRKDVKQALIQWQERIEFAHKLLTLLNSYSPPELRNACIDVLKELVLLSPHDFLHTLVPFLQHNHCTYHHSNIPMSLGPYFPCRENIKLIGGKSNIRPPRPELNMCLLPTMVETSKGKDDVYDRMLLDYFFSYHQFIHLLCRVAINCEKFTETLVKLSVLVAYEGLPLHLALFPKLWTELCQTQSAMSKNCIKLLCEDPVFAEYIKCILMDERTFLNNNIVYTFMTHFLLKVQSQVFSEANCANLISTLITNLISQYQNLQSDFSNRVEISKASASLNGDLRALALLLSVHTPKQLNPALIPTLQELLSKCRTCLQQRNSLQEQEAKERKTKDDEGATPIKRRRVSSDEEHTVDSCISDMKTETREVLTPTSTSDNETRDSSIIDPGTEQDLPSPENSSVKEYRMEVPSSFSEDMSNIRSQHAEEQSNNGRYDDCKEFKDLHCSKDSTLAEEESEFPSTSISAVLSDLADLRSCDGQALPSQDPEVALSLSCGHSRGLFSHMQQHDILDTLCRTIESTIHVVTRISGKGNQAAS

NC(=O)C1CCCCN1C(=O)CCl (stereo not given)
inactive: USP34 -0.0479 | USP36 -0.322 | USP38 0.0849 | USP39 0.0987 | USP4 -0.0651
